{
  "source": "the supplement of paper PMC6555819",
  "data": [
    {"test_system": "PPARg:RXRa (NR concentration 180 nM, RXRa partner concentration 90 nM)", "test": "PBM binding z-score (relative to random genomic background probes); higher = stronger binding; sequences stand for … in GC…GCGATTGACAGCGTAGAATGAAGG", "method_in_brief": "(§1)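 Antibodies against each partner of ligand-free nuclear receptor dimers (one per run) detected binding on custom Agilent 4×180K protein-binding microarrays after 1 h incubation. The double-stranded probes had 34-nt variable regions carrying direct-repeat seeds, single-nucleotide variants, half-site ablations and random human genomic background sequences. Binding z-scores, from regression-normalized fluorescence, use the random background probes as reference.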", "values": [
      {"sequence": "CTCGAAAGGTCGTGCTCAGGCGAGTATACCAAAC", "PBM binding z-score": 2.05},
      {"sequence": "GCTAGTTGGTCAGTAAAAGTTCACACACCGGTCG", "PBM binding z-score": 0.79},
      {"sequence": "CCGACTGGGGCATAAGGTTACCTTAAGCCAGCCC", "PBM binding z-score": 2.04},
      {"sequence": "TAGCCTAGGTCATTCAGGGGCCAGTAAAGAAAGC", "PBM binding z-score": 1.61},
      {"sequence": "CATACTGGGTCAGCTAGGCCAGAGTAGGGACGGC", "PBM binding z-score": 3.45},
      {"sequence": "CAGCCTAGGTCAGTGCCAGTATAGGAGGAACGTT", "PBM binding z-score": 0.469},
      {"sequence": "TCTCGGAGGACACGAAAGGTCAGATCTCGACATC", "PBM binding z-score": 1.37},
      {"sequence": "CAAACTAGGTCAAAGGTCCAAGTCGAGCCAACCA", "PBM binding z-score": 12.8},
      {"sequence": "CAAACTAGGTCCAAGGTCAAAGTCGAGCCAACCA", "PBM binding z-score": 9.35}
    ]},
    {"test_system": "PPARg:RXRa 270nM:90nM, anti-RXR (NR concentration 270 nM, RXRa partner concentration 90 nM)", "test": "PBM binding z-score (relative to random genomic background probes); higher = stronger binding; sequences stand for … in GC…GCGATTGACAGCGTAGAATGAAGG", "method_in_brief": "as §1", "values": [
      {"sequence": "CGTCCAAGGTCAAGGTCGGTGAAAGAGACTCGAA", "PBM binding z-score": 5.83},
      {"sequence": "TCTTGTAGATCAATAGAGGTTCAGAAAGTGCGCT", "PBM binding z-score": 1.35},
      {"sequence": "CCTACTGGGCCAACGTCATTGATCAGTCAAAGCA", "PBM binding z-score": 0.556},
      {"sequence": "AGAACGAGGGCACGCAGAGTTGATAGCAGAGTAG", "PBM binding z-score": 2.28},
      {"sequence": "GCCTATAGGTAATACAAGGTGAAAGTCCGATTGT", "PBM binding z-score": 0.826},
      {"sequence": "TAGCCTAGGTCATTGGGCGAGTATAGTACGCATC", "PBM binding z-score": 2.83},
      {"sequence": "ACAGACAGGTGAGTGAAGGTAACTAAGCTGGACG", "PBM binding z-score": -0.0366},
      {"sequence": "TTACCAAGTTGAGCTGAGGTCGTTGATCCAACTC", "PBM binding z-score": 0.423},
      {"sequence": "TGAGTGAGGTTAAAGATCAGGGAACGTGGCGTCG", "PBM binding z-score": 4.58},
      {"sequence": "CCTCGGAGGACTGAAGGTCAGAGCTGTCCGCTTT", "PBM binding z-score": 0.572},
      {"sequence": "CCTACTGGGCCACGGTCATTGATCAGTCAAAGCA", "PBM binding z-score": 2.06},
      {"sequence": "GGAACGAGGACATTCGAGTTGATAGCATGGCGAT", "PBM binding z-score": -0.0182},
      {"sequence": "CTACCAAGGAGAACAAGGTCGTTGATTACTATTC", "PBM binding z-score": -0.0538},
      {"sequence": "TCGAGTAGGTTGGGGGCATTCAGAATGGCGTCGA", "PBM binding z-score": 2.35},
      {"sequence": "CCAGATAGGTGAAAGGTAACTCAGTCTGGTACGC", "PBM binding z-score": 7.54},
      {"sequence": "ACTCGGAGGACAAAGGCCAGAGCTACGCCAGTGA", "PBM binding z-score": 2.38},
      {"sequence": "CAAACTAGGTCAAGTTCAAAGTCGGTTTGTGCCA", "PBM binding z-score": 7.48},
      {"sequence": "GTACCAAGGTGGATAGGTCGTTGATGAGTAGGCG", "PBM binding z-score": 0.293},
      {"sequence": "TCTGCTCGGTCAGTTGGTCAGCTAACGAGCTGCC", "PBM binding z-score": 0.38},
      {"sequence": "CATACAGTGTCAGCTAGGCCAGAGTAGGGACGGC", "PBM binding z-score": -0.284},
      {"sequence": "CGTCCAAGGACAAAGGTCAGTGAAGAGATGACGG", "PBM binding z-score": 5.86},
      {"sequence": "TCTATTACTTGATTAGGGCAACCGAAACAGCGGA", "PBM binding z-score": 1.9},
      {"sequence": "ACTATTAGTTGAGACGAGGACAACCGATAGGTTG", "PBM binding z-score": -0.132},
      {"sequence": "GGTATTAGTTGAAAGGGCAACCGAATGATTCTCG", "PBM binding z-score": 5.07},
      {"sequence": "CCGACTGGGGCAAGGGTACCATAACGCACAGCCA", "PBM binding z-score": 4.92},
      {"sequence": "CGTCCAAGGTCAGCAGGTCAGTGACAGCGACGTG", "PBM binding z-score": 4.53},
      {"sequence": "CAAGCTAGGTCACGAAAGGTCAAAGTCGAATGAC", "PBM binding z-score": 7.14},
      {"sequence": "TAGCCTAGGTCATGCGGGCCATTATAGTGTCGGC", "PBM binding z-score": 2.47},
      {"sequence": "CAAACTAGGTCACCGGAAGGTCAAAGACCGCATG", "PBM binding z-score": 7.64},
      {"sequence": "TCATATAGGTAAATGCTAGGTGAAAGCCCGATCT", "PBM binding z-score": 2.27},
      {"sequence": "CTCGAAAGGTCGTGCTCAGGCGAGTATACCAAAC", "PBM binding z-score": 3.49},
      {"sequence": "GCTAGTTGGTCAGTAAAAGTTCACACACCGGTCG", "PBM binding z-score": 1.98},
      {"sequence": "CCGACTGGGGCATAAGGTTACCTTAAGCCAGCCC", "PBM binding z-score": 3.18},
      {"sequence": "TAGCCTAGGTCATTCAGGGGCCAGTAAAGAAAGC", "PBM binding z-score": 2.56},
      {"sequence": "CATACTGGGTCAGCTAGGCCAGAGTAGGGACGGC", "PBM binding z-score": 2.95},
      {"sequence": "CAGCCTAGGTCAGTGCCAGTATAGGAGGAACGTT", "PBM binding z-score": 0.475},
      {"sequence": "TCTCGGAGGACACGAAAGGTCAGATCTCGACATC", "PBM binding z-score": 2.81},
      {"sequence": "CAAACTAGGTCAAAGGTCCAAGTCGAGCCAACCA", "PBM binding z-score": 10.1},
      {"sequence": "CAAACTAGGTCCAAGGTCAAAGTCGAGCCAACCA", "PBM binding z-score": 7.68}
    ]}
  ]
}
